# Measurements from PubChem BioAssay (NCI).
# This is part of a sample that, as a whole, favours compounds with a hit. Of some 79,000 tested, about 15% had one in any assay. A number with no mark means an inactive call. The source made the active and inactive calls. No stated cut-off is given here; in the data, active means growth inhibition above about 70%; inactive means the rest.
# Columns and labels:
# [1] = NCI Yeast Anticancer Drug Screen. Data for the rad52 strain (AID 147);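 further: 0% = growth of vehicle-treated control cultures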; conditions: S. cerevisiae rad52 mutant growth inhibition, stronger effect = higher value
# Summary of the method: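 Here a repair-compromised yeast strain receives each compound; its growth is then quantified and normalised to vehicle-only controls.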
# [2] = NCI Yeast Anticancer Drug Screen. Data for the wt1 strain (AID 149);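 further: 0% = growth of vehicle-treated wt1 cultures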; conditions: S. cerevisiae wt1 strain (SPY 50644) growth inhibition, stronger effect = higher value
# Summary of the method: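 Using yeast strain wt1, compound-induced growth inhibition was determined against vehicle-treated cultures.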
# [3] = NCI Yeast Anticancer Drug Screen. Data for the rad50EPP+ strain (AID 151);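 further: 0% = growth of vehicle-treated control cultures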; conditions: S. cerevisiae rad50 mutant strain, stronger effect = higher value
# Summary of the method: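 Read-out is yeast growth inhibition relative to vehicle; cells used were the rad50EPP+ strain.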
# [4] = NCI Yeast Anticancer Drug Screen. Data for the mgt1 strain (AID 153); conditions: S. cerevisiae mgt1 mutant growth inhibition, stronger effect = higher value
# Summary of the method: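 Measured: inhibition of mgt1 yeast growth by compound, normalized to vehicle-treated cultures.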
# [5] = NCI Yeast Anticancer Drug Screen. Data for the rad50 strain (AID 155);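 further: 0% = growth of vehicle-only cultures of the same strain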; conditions: S. cerevisiae rad50 strain growth inhibition, stronger effect = higher value
# Summary of the method: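 Relative growth inhibition (compound vs vehicle) was measured in yeast with a defined repair-gene alteration.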
# [6] = NCI Yeast Anticancer Drug Screen. Data for the mec2-1 strain (AID 157); conditions: S. cerevisiae mec2-1 strain, stronger effect = higher value
# Summary of the method: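 Using mec2-1 yeast: add compound, measure growth, express inhibition versus vehicle-treated cultures.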
# [7] = NCI Yeast Anticancer Drug Screen. Data for the rad14 strain (AID 159);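 further: 0% = growth of vehicle-treated control cultures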; conditions: S. cerevisiae rad14 strain growth inhibition, stronger effect = higher value
# Summary of the method: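 Screen for anticancer potential: a yeast strain altered in DNA damage repair is grown with compound, and reduced growth is quantified against vehicle controls.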
# [8] = NCI Yeast Anticancer Drug Screen. Data for the sgs1 mgt1 strain (AID 161);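 further: 0% = growth of cultures given vehicle only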; conditions: S. cerevisiae sgs1 mgt1 strain, stronger effect = higher value
# Summary of the method: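 Growth of a repair-deficient yeast mutant was monitored after compound treatment and expressed as inhibition relative to vehicle-treated cultures.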
# [9] = NCI Yeast Anticancer Drug Screen. Data for the CLN2oe strain (AID 163);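 further: 0% = growth of vehicle-only control cultures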; conditions: S. cerevisiae CLN2oe strain, stronger effect = higher value
# Summary of the method: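 Whole-cell yeast growth assay. A strain engineered for altered cell-cycle control received compound, and inhibition relative to vehicle-treated cultures was recorded.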
# [10] = NCI Yeast Anticancer Drug Screen. Data for the cln2 rad14 strain (AID 165);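 further: 0% = growth equal to vehicle treated cultures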; conditions: S. cerevisiae cln2 rad14 strain, stronger effect = higher value
# Summary of the method: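 Yeast strain cln2 rad14, bearing defects in cell cycle control and DNA repair, serves as the test system; values reflect growth inhibition compared with vehicle.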
# [11] = NCI Yeast Anticancer Drug Screen. Data for the bub3 strain (AID 167); conditions: S. cerevisiae bub3 mutant strain, stronger effect = higher value
# Summary of the method: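 Screening used yeast with an engineered genetic alteration affecting cell cycle control. Compound-exposed cultures were compared with vehicle cultures, and reduced growth was taken as inhibition.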
# [12] = NCI Yeast Anticancer Drug Screen. Data for the wt2 strain (AID 169);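 further: 0% = growth of vehicle-treated yeast cultures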; conditions: S. cerevisiae wt2 strain growth inhibition, stronger effect = higher value
# Summary of the method: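 Treated yeast vs. vehicle-treated yeast: growth inhibition determined.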
# [13] = NCI Yeast Anticancer Drug Screen. Data for the mlh1 strain (AID 171);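 further: 0% = growth of vehicle-treated control cultures of the same strain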; conditions: S. cerevisiae mlh1 strain growth inhibition, stronger effect = higher value
# Summary of the method: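 A yeast strain with a defined genetic lesion serves as the test organism. Cultures receive compound or vehicle, and growth is measured.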
# [14] = NCI Yeast Anticancer Drug Screen. Data for the sgs1 strain (AID 173);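 further: 0% = growth of vehicle-only control cultures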; conditions: S. cerevisiae sgs1 mutant, stronger effect = higher value
# Summary of the method: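 A genetically defined yeast mutant is incubated with the test compound, and its growth is compared to that of the same strain given vehicle.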
# [15] = NCI Yeast Anticancer Drug Screen. Data for the mlh1 rad18 strain (AID 175); conditions: S. cerevisiae mlh1 rad18 strain growth inhibition, stronger effect = higher value
# Summary of the method: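 Steps: expose repair-defective yeast to compound; measure growth; express inhibition against vehicle-treated controls.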
# [16] = at 5.0 µM (retest, dose inferred, filed as 0.5)
# [17] = at 50.0 µM (retest, dose inferred, filed as 5.0)
compound,measurement,setting,value
C[CH2][Sn]([CH2]C)([O]C(=O)C(N)Cc1ccccc1)[O]C(=O)C(N)Cc1ccccc1 (stereo not drawn),growth inhibition,[1]; at 1.2 µM,1%
same,growth inhibition,[1]; at 3.7 µM,-4%
same,growth inhibition,[1]; at 11.0 µM,2%
same,growth inhibition,[1]; at 33.0 µM,14%
same,growth inhibition,[1]; at 100.0 µM,52%
same,growth inhibition,[2]; at 1.2 µM,1%
same,growth inhibition,[2]; at 3.7 µM,1%
same,growth inhibition,[2]; at 11.0 µM,14%
same,growth inhibition,[2]; at 33.0 µM,19%
same,growth inhibition,[2]; at 100.0 µM,54%
same,growth inhibition,[3]; at 1.2 µM,-13%
same,growth inhibition,[3]; at 3.7 µM,-13%
same,growth inhibition,[3]; at 11.0 µM,9%
same,growth inhibition,[3]; at 33.0 µM,-28%
same,growth inhibition,[3]; at 100.0 µM,-11%
same,growth inhibition,[4]; at 1.2 µM,6%
same,growth inhibition,[4]; at 3.7 µM,-2%
same,growth inhibition,[4]; at 11.0 µM,1%
same,growth inhibition,[4]; at 33.0 µM,23%
same,growth inhibition,[4]; at 100.0 µM,56%
same,growth inhibition,[5]; at 1.2 µM,10%
same,growth inhibition,[5]; at 3.7 µM,3%
same,growth inhibition,[5]; [16],19%
same,growth inhibition,[5]; at 11.0 µM,14%
same,growth inhibition,[5]; at 33.0 µM,15%
same,growth inhibition,[5]; [17],20%
same,growth inhibition,[5]; at 50.0 µM,55.8%
same,growth inhibition,[5]; at 100.0 µM,54%
same,growth inhibition,[6]; at 1.2 µM,3%
same,growth inhibition,[6]; at 3.7 µM,3%
same,growth inhibition,[6]; [16],19%
same,growth inhibition,[6]; at 11.0 µM,0%
same,growth inhibition,[6]; at 33.0 µM,3%
same,growth inhibition,[6]; [17],36%
same,growth inhibition,[6]; at 50.0 µM,70.5% (active)
same,growth inhibition,[6]; at 100.0 µM,49%
same,growth inhibition,[7]; at 1.2 µM,-23%
same,growth inhibition,[7]; at 3.7 µM,-11%
same,growth inhibition,[7]; at 11.0 µM,-17%
same,growth inhibition,[7]; at 33.0 µM,-13%
same,growth inhibition,[7]; at 100.0 µM,7%
same,growth inhibition,[8]; [16],-21%
same,growth inhibition,[8]; [17],59%
same,growth inhibition,[8]; at 50.0 µM,16.1%
same,growth inhibition,[9]; at 1.2 µM,4%
same,growth inhibition,[9]; at 3.7 µM,-1%
same,growth inhibition,[9]; at 11.0 µM,10%
same,growth inhibition,[9]; at 33.0 µM,14%
same,growth inhibition,[9]; at 100.0 µM,36%
same,growth inhibition,[10]; [16],17%
same,growth inhibition,[10]; [17],76% (active)
same,growth inhibition,[10]; at 50.0 µM,61.1%
same,growth inhibition,[11]; at 1.2 µM,-23%
same,growth inhibition,[11]; at 3.7 µM,-25%
same,growth inhibition,[11]; [16],2%
same,growth inhibition,[11]; at 11.0 µM,-39%
same,growth inhibition,[11]; at 33.0 µM,-29%
same,growth inhibition,[11]; [17],74% (active)
same,growth inhibition,[11]; at 50.0 µM,47.7%
same,growth inhibition,[11]; at 100.0 µM,32%
same,growth inhibition,[12]; at 1.2 µM,-15%
same,growth inhibition,[12]; at 3.7 µM,-21%
same,growth inhibition,[12]; at 11.0 µM,-13%
same,growth inhibition,[12]; at 33.0 µM,-2%
same,growth inhibition,[12]; at 100.0 µM,78% (active)
same,growth inhibition,[13]; at 1.2 µM,6%
same,growth inhibition,[13]; at 3.7 µM,-2%
same,growth inhibition,[13]; at 11.0 µM,1%
same,growth inhibition,[13]; at 33.0 µM,23%
same,growth inhibition,[13]; at 100.0 µM,56%
same,growth inhibition,[14]; at 1.2 µM,-8%
same,growth inhibition,[14]; at 3.7 µM,7%
same,growth inhibition,[14]; at 11.0 µM,4%
same,growth inhibition,[14]; at 33.0 µM,0%
same,growth inhibition,[14]; at 100.0 µM,42%
same,growth inhibition,[15]; [16],17%
same,growth inhibition,[15]; [17],23%
same,growth inhibition,[15]; at 50.0 µM,-22.9%
